The nature of assay [1]: CCTE_Simmons_MITO_basal_resp_rate: CCTE's HepG2 Seahorse XF Respirometric Screening Assay at Basal Respiratory State, Simmons Lab (AID 2284001). The settings on record: actives raise or lower the signal. A digest of the protocol:
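HepG2 respirometry; 7-pt titration 125 nM–100 uM final; kinetic OCR at 6 min intervals for 72 min; n=3 biological, technical singles; DMSO baseline, gain or loss fit; fenpyroximate (decrease) and 2,4-DNP (increase) controls.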

Assay [2] in a line: CCTE_Simmons_MITO_max_resp_rate: CCTE's HepG2 Seahorse XF Respirometric Screening Assay at Maximal Respiratory State [uncoupled], Simmons Lab (AID 2284002). As to conditions: actives raise or lower the signal. The essentials: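 Read-out is oxygen consumption rate at maximal respiration, taken after FCCP uncoupling of compound-treated HepG2 cells. Seven final concentrations from 125 nM to 100 uM were tested, each in three biological replicates.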

Assay [3] can be described thus: CCTE_Simmons_MITO_inhib_resp_rate: CCTE's HepG2 Seahorse XF Respirometric Screening Assay at Inhibited Respiratory State [full ETC block], Simmons Lab (AID 2284006). As to conditions: actives raise or lower the signal. The essentials:
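HepG2 oxygen consumption was measured by Seahorse XF after compound, FCCP, then rotenone/antimycin A injections. Seven concentrations from 125 nM to 100 uM (final) were tested, with 6-min kinetic reads over 72 minutes. Inhibited-state OCR was fitted bidirectionally against DMSO.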

Assay [4] is described as follows: CCTE_Simmons_MITO_viability: CellTiter-Glo Viability Assessment for CCTE's HepG2 Seahorse XF Respirometric Screening Assay [post-hoc], Simmons Lab (AID 2284007; active = hit-call score of the fitted dose curve at least 0.9, where 1 is the maximum;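 for AC50: cells exposed to chemical for 90 min before the ATP read; actives lower ATP signal relative to DMSO baseline meaning reduced viability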). A digest of the protocol: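 HepG2 cells exposed 90 min to 7 concentrations from 125 nM to 100 uM final, then ATP measured by luciferase luminescence. Three biological replicates per concentration; DMSO vehicle; dichlone control at 10 nM–100 uM.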
For orientation: In ATP-based viability assays light output follows the ATP content of the culture.

The nature of assay [5]: CCTE_Harrill_HTTr_Viability_MCF7: CCTE's 6-hour Cell Viability Assessment for the High-Throughput Transcriptomics (HTTr) Platform, in MCF-7 cells cultured in DMEM + 10% fetal bovine serum, Harrill Lab (AID 2284010). The essentials:
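MCF-7 cells in DMEM + 10% FBS, 384-well, exposed 6 h to an eight-point dilution series. Membrane integrity scored by high-content imaging of propidium iodide exclusion; bidirectional fit versus DMSO.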

Assay [6] in a line: TOX21_TR_RXR_BLA_Antagonist_Followup_viability: Viability Assessment in the Tox21 Thyroid Hormone Receptor beta Retinoid X Receptor alpha (RXRa) Antagonism Beta-lactamase (BLA) Follow-Up Assay (AID 2283979; active = hit-call score of the fitted dose curve at least 0.9, where 1 is the maximum). A digest of the protocol: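 Follow-up compounds (11 concentrations, triplicate) were incubated 16 h at 37C/5% CO2 with HEK293T RXRa-bla cells seeded at 2,500/well in charcoal-stripped-serum medium. ATP content by CellTiter-Glo luminescence gave viability; curves fitted in both directions against DMSO.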

Assay [7] in a line: CCTE_Shafer_MEA_acute_spike_number: CCTE's Neural Acute Assay for Total Number of Spikes, Shafer Lab (AID 2284008).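 For AC50: curve fitted for decrease in spike count so AC50 reflects inhibitors.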 A digest of the protocol: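 Read-out is the total spike count over 40 min, expressed as percent change from each well's own pre-treatment baseline and fitted in the loss direction against DMSO. Rat cortical neurons were exposed at 0.03-40 uM on DIV 13 or 15.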
A short description of assay [8]: CCTE_Shafer_MEA_acute_firing_rate_mean: CCTE's Neural Acute Assay for Mean Firing Rate, Shafer Lab (AID 2284009).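 Note: analyzed for loss of signal so actives lower firing rate relative to DMSO.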 The essentials: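 Percent change in well-mean firing rate was derived from extracellular spikes detected at 8x rms noise (300-5000 Hz band-pass) before and after a 40-min compound exposure. Cultures were primary rat cortical neurons, tested at 0.03-40 uM.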

Assay [9] concerns the target Nucleoli Translocation, AR (gene 367) (UniProt P10275). Kind of assay: UPITT_HCI_U2OS_AR_TIF2_Nucleoli_Agonist: University of Pittsburgh U2OS Androgen Receptor-Transcriptional Intermediary Factor 2 (AR-TIF2) Agonism High Content Imaging Assay for Nucleoli Translocation (AID 2283998; active = hit-call score of the fitted dose curve at least 0.9, where 1 is the maximum). The essentials:
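Readout is red (AR-RFP) fluorescence localized to nucleoli, measured by high-content imaging and analysed for increase relative to DMSO. Compound series spanned 0.195 to 50 uM final in 0.5% DMSO.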

The target of assay [10] is Ratio of Nucleoli Translocation and Cytoplasm, AR (gene 367) (UniProt P10275). Kind of assay: UPITT_HCI_U2OS_AR_TIF2_Nucleoli_Cytoplasm_Ratio_Agonist: University of Pittsburgh U2OS Androgen Receptor-Transcriptional Intermediary Factor 2 (AR-TIF2) Agonism High Content Imaging Assay for Ratio of Nucleoli Translocation and Cytoplasm (AID 2284000; active = hit-call score of the fitted dose curve at least 0.9, where 1 is the maximum;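 note: hits raise the red nucleolar to cytoplasm ratio above vehicle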). The essentials:
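Read-out first: nucleolar-to-cytoplasm ratio of red (AR-RFP) signal, quantified by high-content imaging in U2OS cells co-expressing TIF2-GFP. Activity is scored as signal increase over DMSO. Single-point screening used 20 uM final (0.2% DMSO).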

For assay [11] the target is unchanged. Kind of assay: UPITT_HCI_U2OS_AR_TIF2_Nucleoli_Cytoplasm_Ratio_Antagonist: University of Pittsburgh U2OS Androgen Receptor-Transcriptional Intermediary Factor 2 (AR-TIF2) Antagonism High Content Imaging Assay for Ratio of Nucleoli Translocation and Cytoplasm (AID 2283999; active = hit-call score of the fitted dose curve at least 0.9, where 1 is the maximum;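 note: antagonists lower the DHT-driven ratio of nucleolar to cytoplasmic red signal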). A digest of the protocol:
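U2OS cells co-expressing RFP-tagged human AR and GFP-tagged TIF2, antagonist mode with DHT as baseline. Nucleolar-to-cytoplasmic red fluorescence ratio imaged by high-content microscopy; final compound 20 uM (0.2% DMSO) primary, 0.195–50 uM (0.5% DMSO) concentration-response.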

Results filed as inconclusive are left out. The source made the active and inactive calls. Rule for the calls, unless noted: active = hit-call score of the fitted dose curve at least 0.9, where 1 is the maximum; inactive = score below 0.9.

Ratio of Nucleoli Translocation and Cytoplasm, AR (gene 367), sequence (P10275 whole entry, looked up): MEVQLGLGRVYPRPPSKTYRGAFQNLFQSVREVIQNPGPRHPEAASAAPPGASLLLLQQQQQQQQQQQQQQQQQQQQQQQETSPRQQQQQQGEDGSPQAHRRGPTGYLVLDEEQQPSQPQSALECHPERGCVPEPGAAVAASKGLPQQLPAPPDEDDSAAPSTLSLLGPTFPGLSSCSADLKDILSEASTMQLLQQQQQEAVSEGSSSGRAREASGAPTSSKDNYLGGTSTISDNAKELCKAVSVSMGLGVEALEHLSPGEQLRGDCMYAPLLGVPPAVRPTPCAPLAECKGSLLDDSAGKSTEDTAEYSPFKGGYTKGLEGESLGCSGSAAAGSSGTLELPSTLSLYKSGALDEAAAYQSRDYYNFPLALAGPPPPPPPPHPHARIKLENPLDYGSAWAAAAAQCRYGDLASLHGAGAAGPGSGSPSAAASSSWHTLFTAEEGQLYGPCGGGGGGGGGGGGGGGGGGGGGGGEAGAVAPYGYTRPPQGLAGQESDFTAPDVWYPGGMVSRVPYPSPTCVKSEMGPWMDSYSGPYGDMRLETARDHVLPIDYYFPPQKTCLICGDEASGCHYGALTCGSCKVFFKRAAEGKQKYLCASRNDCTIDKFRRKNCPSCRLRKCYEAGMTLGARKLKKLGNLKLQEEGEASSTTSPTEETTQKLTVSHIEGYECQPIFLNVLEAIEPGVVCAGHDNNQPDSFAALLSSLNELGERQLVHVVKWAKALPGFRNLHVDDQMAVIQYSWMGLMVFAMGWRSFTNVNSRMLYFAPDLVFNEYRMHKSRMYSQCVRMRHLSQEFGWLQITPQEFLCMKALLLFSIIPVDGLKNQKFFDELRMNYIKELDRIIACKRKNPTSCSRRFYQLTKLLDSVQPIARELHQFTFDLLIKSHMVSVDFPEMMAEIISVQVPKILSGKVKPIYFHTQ
Nucleoli Translocation, AR (gene 367), sequence (P10275 whole entry, looked up): as above

`CCOP(=S)(OCC)Oc1nc(Cl)n(C(C)C)n1`: the results for the AC50 in [1] and in [2] were 29.3 µM (active) and 38.5 µM (active), respectively. The compound was called inactive in assay [3], in assay [4] and in [5].

As to `CO/N=C(/C1=NOCCO1)c1ccccc1Oc1ncnc(Oc2ccccc2Cl)c1F`, the AC50 – broadly, the concentration giving half of the maximal activity seen – in assay [6] is 52 µM (active); in assay [1], 6.74 µM (active); in assay [2] it was 4.35 µM (active); in assay [3], 6.67 µM (active); in assay [7], 7.05 µM (active); in assay [8], 7.18 µM (active). Further, the compound was called inactive in assay [4] and in [5].

As for `COCC(=O)N(c1c(C)cccc1C)C(C)C(=O)OC` (stereo not drawn), the concentration at half-maximal activity (AC50) in assay [1] is 36.2 µM (active). The outcome in [2], in [3], in assay [7], in assay [8] and in assay [5] was inactive.

On to `CC(C)(C)C(=O)C(Oc1ccc(Cl)cc1)n1cncn1` (stereo not drawn), for which the figures for the AC50 in [1] and in [2] were 40.6 µM (active) and 47.2 µM (active), respectively. In addition, the outcome in assay [3], in assay [4] and in [5] was inactive.

Take `COCC(C)N(C(=O)CCl)c1c(C)csc1C` (stereo not drawn): in [1], the concentration at half-maximal activity (AC50) is 55.3 µM (active). The compound was called inactive in [2], in assay [3], in assay [4] and in [5].

Regarding `COC(=O)c1c(C(F)F)nc(C(F)(F)F)c(C2=NCCS2)c1CC(C)C`, the compound was called inactive in assay [9], in [10] and in assay [5].

For `CCN(CC)c1nc(C)cc(OP(=S)(OC)OC)n1`, the compound was classed as inactive in assay [1], in assay [2], in assay [3], in assay [4] and in [5].

Regarding `COC(=O)N(C(=O)N1CO[C@@]2(C(=O)OC)Cc3cc(Cl)ccc3C2=N1)c1ccc(OC(F)(F)F)cc1`, the result in [11], in [10] and in assay [5] was inactive. Moreover, the figures for the AC50 in [7] and in assay [8] were 8.32 µM (active) and 8.24 µM (active), respectively.

As for `CCOP(=O)(OCC)Oc1nc(Cl)c(Cl)cc1Cl`, the result in assay [10], in assay [3] and in assay [5] was inactive. Besides, the concentration at half-maximal activity (AC50) in [1] is 29.6 µM (active); in [2], 49.8 µM (active); in assay [4], 10.7 µM (active); in assay [7] it was 3.95 µM (active); in assay [8], 3.95 µM (active).

For the compound `Cc1cnc(C2=NC(C)(C(C)C)C(=O)N2)c(C(=O)O)c1` (stereo not drawn), the call in assay [9], in assay [10] and in [5] was inactive.
